Measurements published in PubChem BioAssay AID651658 (Broad Institute, 2012).
Out of some 340,000 compounds screened, about 5,100 (1.5%) were called active. Only a selection was taken, and actives are over-represented in it overall. A number with no mark means an inactive call.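 Rule for the calls: active = mean Tm shift, scaled 0 neutral to 100 positive control, at about 1.3% or above, every replicate too (limit read from the data); inconclusive = no clear call, values can overlap the other calls; inactive = the rest.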

Each compound was assayed against Fibroblast growth factor 22 (Homo sapiens) (UniProt Q9HCT0) (assay: binders of human FGF22 protein, primary screen, FGF22 synaptogenesis inhibitor project, biophysical, thermal shift, single point (AID 651658)). Settings: recombinant FGF22 thermal shift, SYPRO orange fluorescence; at 9.99 µM; active compounds read high; percent of sucrose octasulfate shift, DMSO zero.
Fibroblast growth factor 22 (Homo sapiens), sequence (Q9HCT0 whole entry, looked up): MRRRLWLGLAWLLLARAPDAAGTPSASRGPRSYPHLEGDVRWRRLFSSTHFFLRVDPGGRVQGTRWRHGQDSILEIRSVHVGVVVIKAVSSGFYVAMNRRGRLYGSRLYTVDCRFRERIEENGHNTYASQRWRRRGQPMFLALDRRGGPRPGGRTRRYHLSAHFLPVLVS
`O=C1c2cccc3c([N+](=O)[O-])ccc(c23)C(=O)N1CC1CCCO1` (stereo not given) showed an activity (Tm shift, normalised) of 0.06%.
`CC(C)c1cc(N=O)cc(C(C)C)c1O` gave an activity (Tm shift, normalised) of -0.097%.
`Cc1cc(C(=O)Nc2ccc3c(c2)C(=O)N(C)[C@@H]2CC[C@H](CC(=O)NC4CCCC4)O[C@@H]2CO3)no1` was tested, and the activity (Tm shift, normalised) was 0.414%.
For `N#C[C@@H]1[C@@H](c2ccccc2)[C@@H](CO)N1C(=O)Cc1ccccc1`, the activity (Tm shift, normalised) was -0.224%.
Compound `C[C@H](CO)N1C[C@H](C)[C@H](CN(C)S(=O)(=O)c2cccs2)Oc2c(NC(=O)Nc3ccc4c(c3)OCO4)cccc2C1=O` has an activity (Tm shift, normalised) of -0.125%.
In the case of `O=C(NC1CCCCC1)N1CC2(C1)[C@H](c1ccccc1)[C@@H](CO)N2S(=O)(=O)Cc1ccccc1`, the activity (Tm shift, normalised) is reported as -0.24%.
In the case of `CCOC(=O)C1=C(CC)OC(N)=C(C#N)C1c1ccc(F)cc1F` (stereo not given), the activity (Tm shift, normalised) is reported as 43.8% (active).
With `O=C(CCSc1ccccc1)N1CCN(c2ccccc2F)CC1` the activity (Tm shift, normalised) was 0.121%.
Compound `CC(C)Cn1c(N2CCN(C(=O)/C=C/c3ccccc3)CC2)nc2ccccc21` has an activity (Tm shift, normalised) of -0.183%.
`Cc1ccc(NC(=O)CSc2nc(CSc3ccc(C)cc3)cc(=O)[nH]2)cc1` was tested, and the activity (Tm shift, normalised) was 44% (active).
For `CN(C)CCCn1c(=O)n(Cc2ccccc2)c(=O)c2c3c(sc21)CCCCC3`, the activity (Tm shift, normalised) was 5.16% (active).
`COCC(=O)N1[C@H](CO)[C@@H](c2ccccc2)C12CN(Cc1cc(F)ccc1F)C2` gave an activity (Tm shift, normalised) of -0.224%.
In the case of `C[C@H]1CN([C@@H](C)CO)S(=O)(=O)c2ccc(C3=CCCC3)cc2O[C@H]1CN(C)C(=O)Cc1ccncc1`, the activity (Tm shift, normalised) is reported as 0.421%.
`O=C(N[C@H]1CC[C@@H](CCNS(=O)(=O)c2ccccc2)O[C@@H]1CO)c1cnccn1` was tested, and the activity (Tm shift, normalised) was -0.268%.
`C[C@H]1CN([C@@H](C)CO)C(=O)Cc2cc(NC(=O)Cn3cnnn3)ccc2O[C@H]1CN(C)Cc1ccc(C(=O)O)cc1` was tested, and the activity (Tm shift, normalised) was -0.049%.
`CCCNCc1cc(OCC)c(OCC(=O)Nc2ccccc2)cc1Br` was tested, and the activity (Tm shift, normalised) was 44% (active).
With `O=C(N[C@H]1CC[C@H](CCNS(=O)(=O)c2ccc(F)cc2)O[C@H]1CO)c1cccc(F)c1` the activity (Tm shift, normalised) was -0.051%.
Work on `Cc1ccc(CN2CCN(/N=C/c3cccnc3)CC2)c(C)c1` yielded an activity (Tm shift, normalised) of 0.311%.
In the case of `O=C(CN1C(=O)NC2(CCCCCC2)C1=O)NC1CC1`, the activity (Tm shift, normalised) is reported as -0.266%.
`COc1cc(NC(=O)c2cccs2)ccc1NC(=O)c1ccccc1Cl` showed an activity (Tm shift, normalised) of 1.14%.
`O=C(COC(=O)c1ncc(Cl)c(Cl)c1Cl)NC1CCS(=O)(=O)C1` (stereo not given) was tested, and the activity (Tm shift, normalised) was 0.023%.
`CCC(CC)NC(=O)/C=C/c1cccc([N+](=O)[O-])c1` gave an activity (Tm shift, normalised) of -0.166%.
